Data from PubChem BioAssay AID720650 (Broad Institute, 2013).
A number with no mark means an inactive call. Active and inactive are the calls of the source. The rule behind the calls is not given here.

Experiment: C difficile toxins, biochemical counterscreen, UDPG substrate absence, confirmatory dose response (AID 720650)
Conditions: series mostly up to 19.5 µM; activity change, negative = inhibition: at the top concentration

| SMILES | activity change, negative = inhibition | AC50 |
| --- | --- | --- |
| Cc1ccc(C2=NS(=O)(=O)N(C)C(C(=O)NCc3cccs3)=C2)cc1 | -9.62% |  |
| O=C(CCn1cnc2ccccc21)N/N=C/c1ccc(O)cc1 |  | 12.2 µM (active) |
| NC(=O)c1ccc2c(=O)c(O)c(-c3cc(Cl)c(N)c(Cl)c3)[nH]c2c1 | -2.89% |  |
| CCOC(=O)c1cc([N+](=O)[O-])sc1N | -0.818% |  |
| O=C(C[C@@H]1C[C@@H]2c3cc(NC(=O)c4ccc5c(c4)OCO5)ccc3O[C@@H]2[C@@H](CO)O1)NCc1cccc(F)c1 | -11.8% |  |
| O=C(O)c1cc(S(=O)(=O)Nc2ccc3cn[nH]c3c2)ccc1Cl | 11.7% |  |
| O=C(Nc1ccc(N2CCOCC2)c(Cl)c1)c1ccc2c(c1)OCCO2 | -12.3% |  |
| CC1(C)OC2C(O1)[C@@H](CO)O[C@H]2n1cnc2c(N)ncnc21 (stereo partly specified) | 0.905% |  |
| Cc1ccc(C2=NS(=O)(=O)N(C)C(C(=O)NC(C)c3ccccc3)=C2)cc1 (stereo unspecified) | -6.45% |  |
| CC(/C=N/n1c(-c2ccncc2)n[nH]c1=S)=C\c1ccco1 | 10.5% |  |
| Cc1cscc1-c1nc(NCC2CC2)nc2ccsc12 | 7.56% |  |
| CC(Sc1nccn1C)C(=O)c1c(N)n(C)c(=O)n(C)c1=O (stereo unspecified) | 13% |  |
| COC(=O)c1ccc(C23CC4(C2)[C@H](CN(Cc2ccc(C(F)(F)F)cc2)[C@@H]4c2ccccc2)C3c2ccc(Cl)nc2)cc1 (stereo partly specified) | -0.958% |  |
| COc1cc2nncc(SC)c2cc1OC | -3.57% |  |
| CC(=O)C(Sc1nccc(-c2cccs2)n1)C(C)=O |  | 9.69 µM (active) |
| O=c1[nH]nc(-c2cc(-c3ccccc3)nc3ccccc23)o1 | -13.7% |  |
| CCOc1ccccc1/C=C/c1onc(C)c1S(=O)(=O)N1CCC(C(=O)NC)CC1 | -10.6% |  |
| CCC(=O)c1cn(CC(=O)Nc2cccc(C)c2C)c2ccccc12 | -3.61% |  |
| CC(C)(C)N1C(=O)c2ccc(C(=O)Nc3ccc(O)cc3)cc2C1=O |  | 8.25 µM (active) |
| Cc1ccc(C2=NS(=O)(=O)N(C)C(C(=O)NCc3ccccc3)=C2)cc1 | -8.53% |  |
| Cc1cccc(/C=C/c2onc(C)c2S(=O)(=O)N2CCC(C(=O)NC(C)C)CC2)c1 | -6.17% |  |
